Compound activity: PubChem, The Scripps Research Institute Molecular Screening Center
MBD2 inh: inhibitors of MBD2 binding to methylated DNA, primary screen, biochemical, TR-FRET, DNA-binding domain, human; inhibition, % at 4.4 µM; Methyl-CpG-binding domain protein 2 (Homo sapiens), Q9UBB5; 370,000 tested, 0.31% active; MBD2 binding to methylated oligonucleotide; AID 686964, 2013; in the data active = inhibition above about 13%
PRMT1 inh: PRMT1 methyltransferase inhibitors, primary screen, biochemical, fluorescence polarization. recombinant PRMT1, activity-based probe fluorescence polarization. inhibition, % at 2.79 µM. 370,000 tested, 1.3% active. Protein arginine N-methyltransferase 1 (Homo sapiens), Q99873;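 active = inhibition above about 21% made by adding two undisclosed values, limit read from the data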
LEDGF integ inh: blockers of LEDGF/p75-dependent integrase strand transfer – biochemical, TR-FRET, high throughput, primary screen; AID 743269, 2014; TR-FRET IN-LEDGF/p75 DNA integration, Eu/Cy5; inhibition, % at 3.7 µM; 370,000 tested, 0.64% active;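 active = inhibition above the screen-wide mean plus 3 SD, cut at about 13% in these data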;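 also: signal is the Cy5 over europium emission ratio at 671 and 618 nm; 0% = plate median of compound wells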
UHRF1 binding: UHRF1 methylated DNA binding inhibitors, primary screen, counter-screen for MBD2 inhibitor project, biochemical, TR-FRET, human UHRF1, single concentration; UHRF1 binding to methylated oligo; inhibition, % at 4.4 µM; 370,000 tested, 0.75% active; AID 687016, 2013; in the data active = inhibition above about 21%;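 also: UHRF1 SRA domain binding a hemimethylated CpG hairpin DNA probe; 0% = median of test compound wells and 100% = reference inhibitor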
ABHD5-PLIN5 inh: ABHD5-PLIN5 interaction inhibitors, primary screen, cell lysate, split luciferase complementation, luminescence. Perilipin-5 (Homo sapiens) + 1-acylglycerol-3-phosphate O-acyltransferase ABHD5 (Homo …. Split G. princeps luciferase complementation, 4 h. inhibition, % at 4 µM. 360,000 tested, 0.78% active. AID 602281, 2012;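 active = inhibition above the mean inhibition across every tested compound plus 3 SD, cut at about 22% in these data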;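 also: 0% = DMSO only wells and the 100% control is not disclosed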
Target sequence (Q00G26 whole entry, looked up): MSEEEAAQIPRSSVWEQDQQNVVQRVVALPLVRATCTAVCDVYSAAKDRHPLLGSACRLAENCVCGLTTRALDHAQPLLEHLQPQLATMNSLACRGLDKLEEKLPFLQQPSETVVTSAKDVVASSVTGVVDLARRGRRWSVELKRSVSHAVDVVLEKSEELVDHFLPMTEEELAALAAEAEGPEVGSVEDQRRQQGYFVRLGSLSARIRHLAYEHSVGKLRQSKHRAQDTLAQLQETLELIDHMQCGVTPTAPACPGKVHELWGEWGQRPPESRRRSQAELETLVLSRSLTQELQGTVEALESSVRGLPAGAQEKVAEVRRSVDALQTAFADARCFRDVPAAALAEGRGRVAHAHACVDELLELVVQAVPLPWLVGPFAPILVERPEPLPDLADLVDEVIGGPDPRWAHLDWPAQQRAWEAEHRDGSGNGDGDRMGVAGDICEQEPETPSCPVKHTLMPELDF
Target sequence (Q8WTS1 whole entry, looked up): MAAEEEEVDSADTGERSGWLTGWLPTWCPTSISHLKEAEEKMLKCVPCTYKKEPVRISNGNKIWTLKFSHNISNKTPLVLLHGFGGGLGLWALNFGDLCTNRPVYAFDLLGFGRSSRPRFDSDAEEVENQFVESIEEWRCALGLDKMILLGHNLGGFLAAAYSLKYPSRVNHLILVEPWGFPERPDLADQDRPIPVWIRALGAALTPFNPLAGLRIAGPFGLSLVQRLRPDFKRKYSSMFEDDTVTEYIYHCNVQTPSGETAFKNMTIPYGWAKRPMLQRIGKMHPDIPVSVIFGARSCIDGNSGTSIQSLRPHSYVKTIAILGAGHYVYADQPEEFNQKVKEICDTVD
rCAG RNA binder: binders of r(CAG) RNA repeats, primary screen, biochemical, fluorescence. inhibition, % at 3 µM. 370,000 tested, 1.3% active. r(CAG) RNA repeat, TO-PRO-1 dye displacement fluorescence;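 active = inhibition above the plate cutoff, the mean of all test compounds on that plate plus 3 SD, cut at about 35% in these data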;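 also: 0% = DMSO alone and 100% = 100 µM mitoxantrone as full dye displacement; higher means more dye released from RNA so lower well fluorescence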
ABHD5-PLIN5 conf: ABHD5-PLIN5 interaction inhibitors, confirmation, biochemical, luminescence | shares compounds with ABHD5-PLIN5 inh | inhibition, % at 4 µM | 2,200 tested, 67% active | AID 651612, 2012; in the data active = inhibition above about 23%;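 also: 0% = DMSO vehicle wells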
HNF4 split-luc: HNF4 dimerization inhibitors, counter-screen for ABHD5-PLIN5 interaction inhibitor project, biochemical, split-luciferase complementation, luminescence. AID 651674, 2012. inhibition, % at 4 µM. shares compounds with ABHD5-PLIN5 inh. 2,200 tested, 77% active;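 active = mean inhibition across replicate wells exceeding the computed hit threshold, cut at about 13% in these data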;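 also: light from luciferase halves that rejoin when HNF4 fusion proteins dimerize; 0% = DMSO only wells and the 100% control is not given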
* = called active by the depositor. The list is not random: actives were taken first. Their share in the collection is about 4.1%.

For Clc1ccc(OCC#CCN2CCCCCC2)cc1 the results were MBD2 inh -2.1, PRMT1 inh 3.5, LEDGF integ inh -0.4, UHRF1 binding 1.2, ABHD5-PLIN5 inh 3.1 and rCAG RNA binder -6.7.
Screening CCCC(=O)N1c2ccc(Cl)cc2C(c2ccccc2)=NCC1C(=O)NC(C)(C)C (stereo not given) returned MBD2 inh 0.7, PRMT1 inh -2.6, LEDGF integ inh 5.0, UHRF1 binding 1.2 and rCAG RNA binder -0.1.
`CC1CCN(C(CC(=O)c2ccccc2)C(=O)c2ccccc2)CC1` (stereo not given) gave MBD2 inh 1.6, PRMT1 inh 72.2*, LEDGF integ inh 8.8, UHRF1 binding -0.3, ABHD5-PLIN5 inh 41.8*, rCAG RNA binder 8.2, ABHD5-PLIN5 conf 64.2* and HNF4 split-luc 102.9*.
Screening C[C@]12CC[C@H](O)CC1=CCC1C2CC[C@@]2(C)C1C[C@@H]1CC(=O)O[C@@H]12 (stereo not given in full) returned MBD2 inh -0.3, PRMT1 inh 4.1, LEDGF integ inh -5.9, UHRF1 binding 0.6, ABHD5-PLIN5 inh 12.8 and rCAG RNA binder 1.7.
`C#CCN[C@H](C)Cc1ccccc1` gave MBD2 inh 0.9, PRMT1 inh 1.2, LEDGF integ inh -0.4, UHRF1 binding 0.3, ABHD5-PLIN5 inh 1.8 and rCAG RNA binder 2.1.
`CN1C(=O)C(c2ccc([N+](=O)[O-])cc2[N+](=O)[O-])C(=O)N(C)C1=O` gave MBD2 inh -1.2, PRMT1 inh 3.1, LEDGF integ inh -1.8, UHRF1 binding 20.9*, ABHD5-PLIN5 inh -1.7 and rCAG RNA binder 2.4.
Screening Cc1ccc(N2C(=O)NC(=O)/C(=C/c3ccc(OC(=O)c4cccs4)cc3)C2=O)cc1 returned MBD2 inh 2.5, PRMT1 inh 10.3, LEDGF integ inh -1.9, UHRF1 binding 0.4, ABHD5-PLIN5 inh 34.3* and rCAG RNA binder 2.2.
For O=C(c1ccccc1)C(CN1CCCC1)c1ccccc1 (stereo not given) the results were MBD2 inh 0.1, PRMT1 inh 5.9, LEDGF integ inh -0.8, UHRF1 binding 1.8, ABHD5-PLIN5 inh 16.9 and rCAG RNA binder 1.1.
For Cc1ccc(-n2c(C)cc(/C=C3/C(=O)NC(=O)N(C)C3=O)c2C)cc1 the results were MBD2 inh -2.1, PRMT1 inh 3.3, LEDGF integ inh 2.7, UHRF1 binding -0.7, ABHD5-PLIN5 inh 1.4 and rCAG RNA binder -0.4.
For CC(C)C[C@H]1N=C(c2ccccc2)c2ccccc2N(CC(=O)NC(C)(C)C)C1=O the results were MBD2 inh 2.8, PRMT1 inh -1.7, LEDGF integ inh -3.6, UHRF1 binding -3.6 and rCAG RNA binder 2.0.
`COc1ccccc1-n1c(-c2cccs2)nc2ccccc2c1=O` gave MBD2 inh 2.3, PRMT1 inh -5.0, LEDGF integ inh 3.4, UHRF1 binding -0.2, ABHD5-PLIN5 inh -2.6 and rCAG RNA binder -3.2.
`O=C1NC(=O)C(=Cc2ccc(-c3ccc(S(=O)(=O)N4CCOCC4)cc3)o2)C(=O)N1` gave MBD2 inh -1.1, PRMT1 inh 13.9, LEDGF integ inh 3.1, UHRF1 binding -4.9, ABHD5-PLIN5 inh 33.0*, rCAG RNA binder 3.9, ABHD5-PLIN5 conf 90.7* and HNF4 split-luc 92.8*.
Cc1cc(C=C2C(=O)N(C)C(=S)N(C)C2=O)c(C)n1C1CCCCC1 was read as MBD2 inh 1.3, PRMT1 inh 13.1, LEDGF integ inh 4.9, UHRF1 binding 5.8, ABHD5-PLIN5 inh 5.2 and rCAG RNA binder 25.1.
For CC1CCC(C(C)C)C(OC(=O)Cn2c(COc3ccccc3)[n+](C)c3ccccc32)C1 (stereo not given) the results were MBD2 inh 0.3, PRMT1 inh 4.6, LEDGF integ inh -6.2, UHRF1 binding 1.4, ABHD5-PLIN5 inh 28.6*, rCAG RNA binder 10.4, ABHD5-PLIN5 conf 12.0 and HNF4 split-luc 7.7.
`COc1ccc2c(c1)c(C(=O)O)c(C)n2CC(C)C` gave MBD2 inh 3.5, PRMT1 inh -3.1, LEDGF integ inh 5.6, UHRF1 binding 4.3, ABHD5-PLIN5 inh -4.9 and rCAG RNA binder 2.4.
CCOC(=O)Cn1cc(C=C2C(=O)N(C)C(=O)N(C)C2=O)c2ccccc21 was read as MBD2 inh -1.9, PRMT1 inh 16.4, LEDGF integ inh 3.3, UHRF1 binding -1.8, ABHD5-PLIN5 inh 29.5*, rCAG RNA binder -2.4, ABHD5-PLIN5 conf 8.4 and HNF4 split-luc 11.0.
Screening C/C(=N\NC(=O)c1ccccc1O)c1c(O)n(Cc2ccccc2)c(=O)[nH]c1=O returned MBD2 inh -6.7, PRMT1 inh 3.1, LEDGF integ inh 1.7, UHRF1 binding -4.1, ABHD5-PLIN5 inh -1.8 and rCAG RNA binder 85.9*.
Cc1ccc(N2C(=O)NC(=O)/C(=C/c3ccc(-c4ccc(C(=O)O)c(Cl)c4)o3)C2=O)cc1 was read as MBD2 inh 5.0, PRMT1 inh 11.7, LEDGF integ inh 4.8, UHRF1 binding 12.0, ABHD5-PLIN5 inh 22.5* and rCAG RNA binder 17.6.
For CC(Cc1ccccc1)NCc1ccccc1O (stereo not given) the results were MBD2 inh 3.0, PRMT1 inh 5.5, LEDGF integ inh -4.3, UHRF1 binding 34.8*, ABHD5-PLIN5 inh 4.4 and rCAG RNA binder -2.4.
Screening CC(C)CNC(=O)c1c(N)n(Cc2ccco2)c2nc3ccccc3nc12 returned MBD2 inh -4.6, PRMT1 inh 40.1*, LEDGF integ inh 5.8, UHRF1 binding -0.1, ABHD5-PLIN5 inh 21.8 and rCAG RNA binder 28.1.
